# Screening results deposited in PubChem by Broad Institute.
# Sampled rows, rich in hits. Any-hit rate of the full collection: about 3.2%.
# Ecoli rRNA inh – selective bacterial rRNA inhibition in E. coli | GFP signal change (wild-type ribosome), % (test concentration not listed) | 1.6% of 350,000 active | E. coli WT GFP vs humanized-ribosome RFP mutants, fluorescence, 24 h; active compounds read low; DMSO median 0, no signal -100;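 active = significant combined selectivity score with lowered wild-type GFP, culture density cut under 30%, mutant RFP and density less affected; inactive = any of these conditions unmet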
# DENV2 CPE – protects cells from dengue virus 2 cytopathic effect. DENV2-infected cells, cytopathic effect rescue, plate reader. CPE inhibition, % at 9.99 µM. 1.7% of 350,000 active. AID 651640; in the data active = CPE inhibition above about 20%, passing the limit was not always enough; inconclusive = no clear call, values can overlap the other calls; tested in BHK-21 cells;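 also: 0% = median of neutral control wells and 100% = median of positive control wells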
# ERAP1 HTS inh – blocks human ERAP1 aminopeptidase activity; recombinant ERAP1, Leu-AMC fluorescence, 60 min; inhibition, % at 10.7 µM; 0.15% of 340,000 active; AID 652197; Q9NZ08;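 active = mean replicate inhibition of at least 30%, or all replicates individually reaching that 30% level; inactive = mean below 30% and not every replicate reaching it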;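 also: 0% = neutral control wells and 100% = L-leucinethiol positive control wells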
# Target sequence (Q9NZ08 whole entry, looked up): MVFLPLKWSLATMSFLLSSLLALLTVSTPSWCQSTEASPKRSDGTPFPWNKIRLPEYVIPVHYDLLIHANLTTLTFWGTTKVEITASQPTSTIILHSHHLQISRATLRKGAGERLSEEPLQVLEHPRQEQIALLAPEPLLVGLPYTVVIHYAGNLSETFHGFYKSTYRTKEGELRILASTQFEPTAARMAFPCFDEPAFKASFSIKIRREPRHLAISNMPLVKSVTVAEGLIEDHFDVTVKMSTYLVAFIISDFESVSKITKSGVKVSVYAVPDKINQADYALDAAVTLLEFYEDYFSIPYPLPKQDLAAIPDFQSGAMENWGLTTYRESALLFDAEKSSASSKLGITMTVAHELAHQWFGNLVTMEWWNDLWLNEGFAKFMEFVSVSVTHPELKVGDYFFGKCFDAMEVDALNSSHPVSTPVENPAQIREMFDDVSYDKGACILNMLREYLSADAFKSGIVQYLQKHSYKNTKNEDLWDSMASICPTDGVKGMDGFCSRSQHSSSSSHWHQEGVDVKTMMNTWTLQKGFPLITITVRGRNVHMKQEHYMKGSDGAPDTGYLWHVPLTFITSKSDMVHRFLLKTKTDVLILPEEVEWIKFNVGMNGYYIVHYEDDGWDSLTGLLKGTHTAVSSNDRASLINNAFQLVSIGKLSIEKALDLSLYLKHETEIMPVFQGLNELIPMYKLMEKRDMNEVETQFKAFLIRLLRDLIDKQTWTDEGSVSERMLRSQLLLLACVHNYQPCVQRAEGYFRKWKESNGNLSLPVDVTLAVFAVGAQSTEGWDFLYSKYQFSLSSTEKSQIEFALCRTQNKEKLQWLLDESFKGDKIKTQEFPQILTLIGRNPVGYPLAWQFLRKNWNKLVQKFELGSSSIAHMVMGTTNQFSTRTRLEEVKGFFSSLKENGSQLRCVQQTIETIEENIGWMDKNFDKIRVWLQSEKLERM
# CaV13 FRET inh – Primary screen for inhibitors of IQ motif and Ca2+-dependent inactivation inhibitor domain binding in CACNA1D, Förster resonance energy transfer in living cells, …; HEK cells, CFP/YFP FRET ICDI-IQ, plate reader, 10 min; percent FRET-ratio fall versus neutral wells; inhibition, % at 12.3 µM; 0.098% of 340,000 active; AID 743397;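 active = mean replicate inhibition of at least 30% and at least 1% of replicates passing that level; inconclusive = only one of the two criteria is met; inactive = neither criterion is met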;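 also: 0% = median of the neutral control wells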
# INS-1E GSIS act – GLuc luminescence reporter in INS-1E cells, primary screen for activators of glucose-dependent secretion of insulin; 0.61% of 370,000 active; INS-1E GLuc reporter insulin secretion, 2-3 h; AID 743287; activation, % at 16.6 µM;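 active = lowest replicate activation of at least 40%, so every replicate reaches that level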;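 also: 0% = median of neutral control wells and 100% = median of IBMX positive control wells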
# PGC1a acetyl inh – modulators of PGC1a acetylation; 0.17% of 350,000 active; U2OS PGC1a acetylation, AlphaScreen anti-acetyl-lysine; with virally co-expressed GCN5 acetyltransferase; inhibition, % at 15.6 µM;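 active = every replicate shows inhibition of at least 40%; inconclusive = mean inhibition at least 40% but some replicate below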;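 also: 0% = neutral control wells and 100% = positive control wells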
# Active calls of the source: *; u = inconclusive; x = no result shown; + = active, no number; ! = not active in a repeat.
SMILES,Ecoli rRNA inh,DENV2 CPE,ERAP1 HTS inh,CaV13 FRET inh,INS-1E GSIS act,PGC1a acetyl inh
O=C(OCc1cnc(Cl)s1)c1ccccc1Cl,x,x,x,x,x,5
O=C(Nc1cccc(Cl)c1)Nc1sccc1-c1nc2ccccc2s1,x,63*,-4,14,x,7
CO[C@H]1CN(C)C(=O)c2cc(NC(=O)C3CCC3)ccc2OC[C@@H](C)N(Cc2ccncc2)C[C@@H]1C,0,52*,x,x,6,-1
CN(C)S(=O)(=O)c1ccc(C(=O)OCc2nnc(-c3ccccc3)o2)cc1,-2,1,0,-2,-3,1
COc1ccc2c3c(n(C)c2c1)[C@H](CO)N(C(=O)c1cccc(F)c1)CC31CCN(CC2CC2)CC1,1,x,x,x,10,x
CC(C)CNC(=O)C1(C)CCCN1C(=O)c1ccncc1 (stereo unspecified),16,-2,-2,-5,-12,9
C[C@H](CO)N1C[C@H](C)[C@@H](CN(C)C)Oc2cc(-c3cncnc3)ccc2S1(=O)=O,5,1,0,x,8,2
CN/N=C(\Cc1nc2ccccc2[nH]1)c1ccc([N+](=O)[O-])cc1,-22*,8,-2,-6,6,x
O=S(=O)(Nc1nc2ccccc2nc1NCC1CCCO1)c1cc(Cl)ccc1Cl (stereo unspecified),-27*,0,x,-2,-48,4
Cc1ccc(NC2CCCN(C(=O)c3ccoc3C)C2)cc1C (stereo unspecified),-2,28*,-1,x,8,-13
CC1(C)c2ccccc2C(=O)c2ccccc21,-22*,6,-2,-5,1,-7
O=C(C[n+]1cc(-c2ccc(Cl)cc2)n2c1CCCCC2)c1ccccc1,-51*,0,5,-13,8,x
Cc1ccnc(SCc2cn3c(C)cccc3n2)n1,-10,-2,10,-7,12,x
Cc1ccc(/C=C2\CCOC2=O)cc1,3,-1,-1,-9,1,x
CCC(=O)Nc1ccc2c(c1)C(=O)N(C)[C@H]1CC[C@H](CC(=O)Nc3ccc(OC)cc3)O[C@@H]1CO2,0,-4,-3,x,-10,2
CCCCCC(=O)N1C[C@H](n2cc(-c3ccc(F)cc3)nn2)[C@@H](O)C[C@@H]1c1ccc(C)cc1,-14,0,x,-6,-33,67*
CCN(Cc1nc(-c2ccc(C)cc2)no1)C(=O)c1ccco1,-20,-1,1,-7,-2,-4
CCOc1cc(/C=C2\SC(=Nc3ccccc3)N(c3ccccc3)C2=O)ccc1OCC(=O)O,-31*,7,9,-2,-4,x
Cc1ccc(S(=O)(=O)Oc2ccccc2)cc1,3,1,-6,-7,18,0
COc1ccc(CNC(=O)CCS(=O)(=O)Cc2ccc(C)cc2)c(OC)c1,2,x,0,-2,26,-29
COc1ccc(NC(=O)Nc2ccc3c(c2)[C@H]2C[C@@H](CC(=O)N4CCCCC4)O[C@H](CO)[C@H]2O3)cc1,-1,-4,-2,x,-9,-23
CCC(=O)N(C)C[C@H]1Oc2ncc(-c3ccccc3C)cc2C(=O)N([C@@H](C)CO)C[C@H]1C,4,u,-2,x,9,15
CCO[C@H]1OC(C(=O)N2CCN(Cc3ccccc3)CC2)=C[C@@H](c2ccccc2)[C@@H]1CCCO,-32*,4,2,-5,-34,-30
Cc1ccc(C(=O)OCC(=O)Nc2ccccc2C(F)(F)F)cc1S(=O)(=O)N1CCCCC1,-2,101*,1,-7,-6,-2
C[C@@H]1CN([C@H](C)CO)C(=O)c2cc(-c3ccccc3F)cnc2O[C@@H]1CN(C)C(=O)c1cnccn1,-1,2,0,x,16,1
SMILES,Ecoli rRNA inh,DENV2 CPE,ERAP1 HTS inh,CaV13 FRET inh,INS-1E GSIS act,PGC1a acetyl inh
O=[N+]([O-])c1ccc(N/N=C/c2cccc(O)c2O)cc1,-31*,3,3,-8,-11,x
CS(=O)(=O)N1CCN(c2ccccc2NC(=S)NC(=O)c2ccco2)CC1,-28*,3,0,-10,5,x
C[C@@H]1CN([C@H](C)CO)C(=O)c2cc(NC(=O)Nc3ccc(F)cc3)ccc2O[C@@H]1CN(C)Cc1ccc(Oc2ccccc2)cc1,-6,3,-1,x,-15,-9
O=C(Nc1ccc(C(=O)OC[C@@H]2CCCN3CCCC[C@H]23)cc1)c1cccc(Br)c1,-44*,-1,-5,-5,9,x
COc1ccc(C(=O)Nc2cccc3cccnc23)cc1OC,1,0,3,-8,4,-17
C[C@H]1CN([C@@H](C)CO)C(=O)c2cccc(N(C)C)c2O[C@@H]1CN(C)Cc1ccc(C(=O)O)cc1,-3,6,1,x,8,-10
COc1ccc(OCc2cc(C(=O)N3CCCCCC3)no2)c(Cl)c1,-32,-1,5,-6,-5,-1
CS(=O)(=O)Nc1ccc2c(c1)[C@@H]1C[C@H](CC(=O)NCc3ccccc3)O[C@H](CO)[C@@H]1O2,2,19,2,x,15,-1
CCC(=O)N1CC2(C1)CN(C(=O)CN1CCOCC1)[C@H](CO)c1[nH]c3cc(OC)ccc3c12,4,30*,x,x,19,-4
CCC(=O)Nc1ccc2c(c1)C(=O)N(C)[C@@H]1CC[C@H](CC(=O)NC3Cc4ccccc4C3)O[C@H]1CO2,1,u,0,x,6,2
O=C(Nc1ccc(C(F)(F)F)cc1)N1[C@@H]2CNC[C@H]1C2c1ccc(/C=C/c2ccccc2)cc1 (stereo partly specified),-40,2,-5,x,+!,9
COC(=O)[C@]12CCCCC=C1N(CCC1=CCCCC1)C(=O)[C@H](CC(=O)NCc1cccc(C(F)(F)F)c1)C2,17,51*,0,-5,-14,x
CCCNC(=O)C[C@@H]1CC[C@@H]2[C@@H](COc3ccc(NC(=O)c4ccc(C(F)(F)F)cc4)cc3C(=O)N2C)O1,1,x,x,x,-13,9
COc1ccccc1NC(=O)N1CCCCN2[C@H](CO)[C@@H](c3ccc(C#CC4CCCC4)cc3)[C@@H]2C1,4,36*,-3,x,4,0
CCCc1cc(=O)oc2c3c(cc(OCC(=O)N4CCC(C(=O)O)CC4)c12)OC(C)(C)CC3,-15,-4,2,x,-3,5
CCOc1ccc(OCc2ccc(C(=O)O)o2)cc1,x,x,x,x,x,-18
O=S(=O)(Nc1cccc(Br)c1)c1cccc2nsnc12,-33*,-2,0,-3,-43,x
CNC[C@H]1Oc2ccc(NS(=O)(=O)c3ccc(Cl)cc3)cc2C(=O)N([C@@H](C)CO)C[C@@H]1C,3,-1,2,x,0,2
